Laboratory results taken from PubChem BioAssay AID1159580 (chemical genetic matrix, 2015).
“And” between values parts separate entries of the source, which are not always exact repeats. Equal entries are not always repeated. About 2,000 (36%) of roughly 5,500 compounds were called active. Roughly 18% stayed inconclusive and do not appear here. No stated cut-off is given here; in the data, active means normalized growth mostly below about 0.91 (no sharp cut-off); inconclusive means no clear call, values can overlap the other calls; inactive means mostly above about 0.92. This is one part of the list.

Assay: chemical genetic growth profiling, strain panel (AID 1159580);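 further: tested at 20 µM; growth read once vehicle control cultures reached saturation at 30 °C; 1 = growth at the plate median or of vehicle wells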
Settings: growth OD

Measured: normalized growth

CNCCCN1c2ccccc2CCc2ccccc21
inactive: S. cerevisiae deletion strains, locus YKL009W, strain mrt4, stronger effect = lower value 1 | S. cerevisiae deletion strains, locus YKL068W, stronger effect = lower value 1 | S. cerevisiae deletion strains, locus YKL085W, strain MDH1 (second series), stronger effect = lower value 1.04 | S. cerevisiae deletion strains, locus YKL085W, strain MDH1, stronger effect = lower value 1.04 | S. cerevisiae deletion strains, locus YKL160W, strain elf1, stronger effect = lower value 1.03 | S. cerevisiae deletion strains, locus YKL190W, strain CNB1, stronger effect = lower value 1 | S. cerevisiae deletion strains, locus YKR001C, strain vps1, stronger effect = lower value 0.997 | S. cerevisiae deletion strains, locus YKR026C, strain gcn3, stronger effect = lower value 1.01 | S. cerevisiae deletion strains, locus YKR091W, strain srl3, stronger effect = lower value 1.01 | S. cerevisiae deletion strains, locus YLL001W, strain dnm1, stronger effect = lower value 1.03 | S. cerevisiae deletion strains, locus YLL026W, stronger effect = lower value 1.03 | S. cerevisiae deletion strains, locus YLL041C, strain sdh2, stronger effect = lower value 1.01 | S. cerevisiae deletion strains, locus YLR027C, strain aat2, stronger effect = lower value 1.03 | S. cerevisiae deletion strains, locus YLR039C, strain RIC1, stronger effect = lower value 1.22 | S. cerevisiae deletion strains, locus YLR058C, strain SHM2, stronger effect = lower value 1.01 | S. cerevisiae deletion strains, locus YLR102C, strain apc9, stronger effect = lower value 1 | S. cerevisiae deletion strains, locus YLR113W, strain HOG1, stronger effect = lower value 1.02 | S. cerevisiae deletion strains, locus YLR221C, strain rsa3, stronger effect = lower value 0.978 | S. cerevisiae deletion strains, locus YLR258W, strain gsy2, stronger effect = lower value 1 | S. cerevisiae deletion strains, locus YLR262C, strain YPT6 (second series), stronger effect = lower value 1.09 | S. cerevisiae deletion strains, locus YLR262C, strain YPT6, stronger effect = lower value 1.16 | S. cerevisiae deletion strains, locus YLR268W, strain sec22, stronger effect = lower value 0.988 | S. cerevisiae deletion strains, locus YLR320W, strain mms22, stronger effect = lower value 0.987 | S. cerevisiae deletion strains, locus YLR330W, strain CHS5, stronger effect = lower value 1.01 | S. cerevisiae deletion strains, locus YLR342W, strain FKS1 (second series), stronger effect = lower value 0.997 | S. cerevisiae deletion strains, locus YLR342W, strain FKS1, stronger effect = lower value 1.04 | S. cerevisiae deletion strains, locus YLR357W, strain rsc2, stronger effect = lower value 0.985 | S. cerevisiae deletion strains, locus YLR370C, strain arc18, stronger effect = lower value 1.02 | S. cerevisiae deletion strains, locus YLR371W, strain rom2, stronger effect = lower value 0.988 | S. cerevisiae deletion strains, locus YLR384C, strain iki3, stronger effect = lower value 1.01 | S. cerevisiae deletion strains, locus YLR418C, strain cdc73, stronger effect = lower value 0.938 | S. cerevisiae deletion strains, locus YML016C, strain PPZ1, stronger effect = lower value 0.997 | S. cerevisiae deletion strains, locus YML032C, strain rad52, stronger effect = lower value 0.999 | S. cerevisiae deletion strains, locus YML120C, strain ndi1, stronger effect = lower value 1.04 | S. cerevisiae deletion strains, locus YML124C, strain tub3, stronger effect = lower value 1 | S. cerevisiae deletion strains, locus YMR058W, strain fet3, stronger effect = lower value 1.02 | S. cerevisiae deletion strains, locus YMR078C, strain ctf18, stronger effect = lower value 1 | S. cerevisiae deletion strains, locus YMR125W, strain sto1, stronger effect = lower value 0.985 | S. cerevisiae deletion strains, locus YMR129W, stronger effect = lower value 1.01 | S. cerevisiae deletion strains, locus YMR205C, strain PFK2, stronger effect = lower value 1.04 | S. cerevisiae deletion strains, locus YMR223W, strain ubp8, stronger effect = lower value 0.983 | S. cerevisiae deletion strains, locus YMR231W, strain pep5, stronger effect = lower value 1.01 | S. cerevisiae deletion strains, locus YMR263W, strain SAP30, stronger effect = lower value 0.997 | S. cerevisiae deletion strains, locus YMR307W, strain GAS1, stronger effect = lower value 1.1 and 0.99 | S. cerevisiae deletion strains, locus YNL067W, strain RPL9B, stronger effect = lower value 0.998 | S. cerevisiae deletion strains, locus YNL071W, strain lat1, stronger effect = lower value 0.994 | S. cerevisiae deletion strains, locus YNL128W, strain TEP1, stronger effect = lower value 1.02 | S. cerevisiae deletion strains, locus YNL153C, strain GIM3, stronger effect = lower value 0.989 | S. cerevisiae deletion strains, locus YNL175C, strain NOP13, stronger effect = lower value 1 | S. cerevisiae deletion strains, locus YNL183C, strain NPR1, stronger effect = lower value 0.959 | S. cerevisiae deletion strains, locus YNL197C, strain WHI3, stronger effect = lower value 1 | S. cerevisiae deletion strains, locus YNL209W, strain ssb2, stronger effect = lower value 1 | S. cerevisiae deletion strains, locus YNL224C, strain SQS1, stronger effect = lower value 0.998 | S. cerevisiae deletion strains, locus YNL233W, strain BNI4, stronger effect = lower value 0.985 | S. cerevisiae deletion strains, locus YNL248C, strain rpa49, stronger effect = lower value 0.995 | S. cerevisiae deletion strains, locus YNL250W, strain rad50, stronger effect = lower value 1.01 | S. cerevisiae deletion strains, locus YNL271C, strain bni1, stronger effect = lower value 0.998 | S. cerevisiae deletion strains, locus YNL298W, strain CLA4, stronger effect = lower value 0.998 | S. cerevisiae deletion strains, locus YNL307C, strain MCK1, stronger effect = lower value 1 | S. cerevisiae deletion strains, locus YNL322C, strain KRE1 (second series), stronger effect = lower value 1.02 | S. cerevisiae deletion strains, locus YNL322C, strain KRE1, stronger effect = lower value 1.01 and 0.993 | S. cerevisiae deletion strains, locus YNR049C, strain mso1, stronger effect = lower value 1.01 | S. cerevisiae deletion strains, locus YNR052C, strain pop2, stronger effect = lower value 1.01 | S. cerevisiae deletion strains, locus YOL012C, strain htz1 0.655 | S. cerevisiae deletion strains, locus YOL147C, strain pex11, stronger effect = lower value 1 | S. cerevisiae deletion strains, locus YOR001W, strain rrp6, stronger effect = lower value 1.02 | S. cerevisiae deletion strains, locus YOR061W, strain CKA2, stronger effect = lower value 1.01 | S. cerevisiae deletion strains, locus YOR069W, strain VPS5, stronger effect = lower value 1.01 | S. cerevisiae deletion strains, locus YOR070C, strain gyp1, stronger effect = lower value 1.01 | S. cerevisiae deletion strains, locus YOR080W, strain dia2, stronger effect = lower value 1.03 | S. cerevisiae deletion strains, locus YOR083W, strain WHI5 (second series), stronger effect = lower value 1.03 | S. cerevisiae deletion strains, locus YOR083W, strain WHI5, stronger effect = lower value 1.02 | S. cerevisiae deletion strains, locus YOR106W, strain vam3, stronger effect = lower value 1.06 | S. cerevisiae deletion strains, locus YOR136W, strain idh2, stronger effect = lower value 0.999 | S. cerevisiae deletion strains, locus YOR144C, strain elg1, stronger effect = lower value 1 | S. cerevisiae deletion strains, locus YOR184W, strain ser1, stronger effect = lower value 1.03 | S. cerevisiae deletion strains, locus YOR231W, strain MKK1, stronger effect = lower value 1.01 | S. cerevisiae deletion strains, locus YOR265W, strain rbl2, stronger effect = lower value 1.02 | S. cerevisiae deletion strains, locus YOR270C, strain vph1, stronger effect = lower value 0.961 | S. cerevisiae deletion strains, locus YOR290C, strain snf2, stronger effect = lower value 0.981 | S. cerevisiae deletion strains, locus YOR316C, strain cot1, stronger effect = lower value 1.01 | S. cerevisiae deletion strains, locus YPL051W, strain arl3, stronger effect = lower value 1.01 | S. cerevisiae deletion strains, locus YPL055C, strain LGE1, stronger effect = lower value 0.96 | S. cerevisiae deletion strains, locus YPL078C, strain atp4, stronger effect = lower value 1.05 | S. cerevisiae deletion strains, locus YPL106C, strain sse1, stronger effect = lower value 1.04 | S. cerevisiae deletion strains, locus YPL240C, strain hsp82, stronger effect = lower value 1.01 | S. cerevisiae deletion strains, locus YPL241C, strain CIN2, stronger effect = lower value 1.01 and 0.994 | S. cerevisiae deletion strains, locus YPL256C, strain CLN2, stronger effect = lower value 1.01 | S. cerevisiae deletion strains, locus YPR119W, strain clb2, stronger effect = lower value 1 | S. cerevisiae deletion strains, locus YPR141C, strain kar3, stronger effect = lower value 1 | S. cerevisiae deletion strains, locus YPR163C, strain tif3, stronger effect = lower value 0.989 | S. cerevisiae deletion strains, locus YPR167C, strain met16, stronger effect = lower value 1.01 | S. cerevisiae deletion strains, strain wtn01, stronger effect = lower value 0.985 | S. cerevisiae strains, strain wild type, stronger effect = lower value 1.01
